# Data as given in PubChem BioAssay AID1852 (Sanford-Burnham Center for Chemical Genomics, 2009).
# Among all 2,500 compounds or so, about 1,100 (44%) were called active.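 Rule for the calls: active = inhibition above 50% at 4 µM in the single-point screen; inactive = inhibition of 50% or less.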 The set was probably picked from earlier hits. The list shows a part of the results.
# Experiment: blockers of TNF-a NF-kB luciferase induction – cell-based, HEK293T NF-kB-Luc, luminescence, selectivity assay for NOD1/NOD2 signaling inhibitor project, primary screen (AID 1852)
# Settings: TNF-a induced, 14 h, at 4 µM, hits give high values
row,SMILES,inhibition
1,CCCn1c(C)cc(C(=O)COc2ccc(C)nc2[N+](=O)[O-])c1C,-16.5% (inactive)
2,Cc1cc(C)cc(OCC(=O)Nc2nc3ccc([N+](=O)[O-])cc3s2)c1,13.3% (inactive)
3,O=C(c1ccc2c(c1)CCN2S(=O)(=O)c1ccccc1)N1CCN(c2ccc(F)cc2)CC1,65.3% (active)
4,O=C(N/N=C1/C(=O)c2cccc3cccc1c23)c1ccc(Cl)cc1,81% (active)
5,Cc1c(O)ccc2c(-c3ccccc3)cc(=O)oc12,30.3% (inactive)
6,CCCCNC(=S)Nc1ccc(C(F)(F)F)cc1,-47.5% (inactive)
7,CCOC(=O)C(=CNc1ccc2c(c1)c1ccccc1n2CC)C(=O)OCC,17.5% (inactive)
8,O=C(Cn1ncc(Cl)c(Cl)c1=O)N1CCc2ccccc21,73% (active)
9,O=[N+]([O-])c1ccc(O)c(Nc2ncnc3ccccc23)c1,4.9% (inactive)
10,CCOc1ccccc1CNC(=O)Cn1nc(C)c2c(C)n(-c3ccc(C)cc3)nc2c1=O,55% (active)
11,CN(C)S(=O)(=O)N1CCC(Oc2cccc(C(=O)NC3CCCCC3)c2)CC1,20.4% (inactive)
12,CN(c1ccc(C(=O)Nc2ccccc2C(=O)N2CCOCC2)cc1)S(C)(=O)=O,16.2% (inactive)
13,O=C(CSc1ncnc2c1oc1ccccc12)N1CCCc2ccccc21,18.1% (inactive)
14,CCCS(=O)(=O)c1cnc(C2COc3ccccc3O2)nc1N (stereo not drawn),48.4% (inactive)
15,CC1=CC(C)(C)Nc2ccc(OC(=O)CN3C(=O)CCC3=O)cc21,86.9% (active)
16,Cc1ccc(Nc2cc(C)nn2-c2nc(C)cc(=O)[nH]2)cc1,107% (active)
17,COc1cccc2sc(Nc3nc(-c4ccccn4)cs3)nc12,102% (active)
18,Cc1ccc(Cn2ccsc2=NC(=O)CCl)cc1,46.5% (inactive)
19,CCCCCCCn1ccc(=N)cc1,20.9% (inactive)
20,Cc1nc(N2CCC(C)CC2)c2c(C)c(C(=O)Nc3cc(F)ccc3C)sc2n1,-61.2% (inactive)
21,COc1ccc(Cc2[nH]n3c(=O)c(Cl)c(C)nc3c2-c2ccccc2)cc1,106% (active)
22,COc1ccccc1Nc1nc(NCC2CCCO2)c2ccccc2n1 (stereo not drawn),39.1% (inactive)
23,Cc1c(CCC(=O)O)c(=O)oc2c(C)c3occ(-c4ccc(Cl)cc4)c3cc12,59.5% (active)
24,Cc1cc(C(=O)NC2CCCc3c2cnn3-c2ccc(C)c(C)c2)n(C)n1 (stereo not drawn),74.6% (active)
25,O=C(CCl)Nc1ccccc1C(=O)Nc1ccc2c(c1)OCO2,10.4% (inactive)
26,CCN1/C(=C/c2ccc3cc(C)cc(C)c3[n+]2CC)Sc2cc(C)ccc21,79.4% (active)
27,O=C(c1ccccc1)c1nn(-c2ccc(Cl)cc2)c(=O)cc1C(F)(F)F,54.8% (active)
28,CC1=NN(c2ccc(Cl)cc2)C(=O)C1C(c1ccccc1O)c1c(C)[nH]n(-c2ccc(Cl)cc2)c1=O (stereo not drawn),-30.7% (inactive)
